Rows were chosen to be rich in hits. Some 1.5% of all compounds tested hit in one or more screens of this group.
Epigenetic reg = epigenetic control regulation, reporter derepression; murine LDR cells, GFP reporter derepression, 30 h; 0.2% of 280,000 active; Potency, µM (titrated, usually from 53.9 µM), actives largely listed as activators; AID 1865; also: nearly all actives have a fitted effect of over 60% in size
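Reporter derepression read as number of fluorescent GFP-positive objects, 20-120 um in size, counted by laser-scanning cytometer. Mouse LDR line with an epigenetically silenced CMV-GFP locus; compound incubation 30 h, 37 C.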
NPSR antag = blocks cAMP signaling of the human neuropeptide S receptor; 1% of 220,000 active; Potency, µM (titrated, usually from 38.3 µM), usual class: inhibitors; AID 1461; Q6W5P4; CHO-NPSR cells, cAMP TR-FRET, antagonist mode; also: nearly all actives have a fitted effect of over 50% in size
Target sequence (Q6W5P4 whole entry, looked up): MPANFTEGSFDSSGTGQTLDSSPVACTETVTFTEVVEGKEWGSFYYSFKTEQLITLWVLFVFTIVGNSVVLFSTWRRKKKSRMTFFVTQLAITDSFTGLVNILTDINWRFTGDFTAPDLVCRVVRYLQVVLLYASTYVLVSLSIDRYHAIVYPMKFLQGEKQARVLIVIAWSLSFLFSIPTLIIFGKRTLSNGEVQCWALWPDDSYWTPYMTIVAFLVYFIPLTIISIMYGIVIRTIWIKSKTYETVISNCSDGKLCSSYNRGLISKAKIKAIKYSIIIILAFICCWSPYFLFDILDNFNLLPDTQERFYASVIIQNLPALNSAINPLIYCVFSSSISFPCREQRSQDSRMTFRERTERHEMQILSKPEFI
HttQ103 aggreg = reduces HttQ103-GFP aggregates in PC12 cells. PC12 HttQ103-GFP aggregates, Acumen cytometry, 40 h. Potency, µM (top dose mostly 46.1 µM), usual class: inhibitors. 1.1% of 220,000 active. AID 1688; also: nearly all actives have a fitted effect of over 60% in size
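Steps: seed 1500 PC12 HTTQ103-GFP cells/well; add tebufenozide, 100 nM final; add compound titration; add ATPLite reagent; quantify GFP aggregates by laser scanning cytometry.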
Lamin A splicing = changes lamin A minigene splicing in HeLa cells; HeLa LMNA splicing GFP/RFP minigene ratio, 48 h; Potency, µM (doses to about 46.1 µM), most hits filed as inhibitors; 0.01% of 200,000 active; AID 1487; active = well fitted inhibition curve with a large enough effect in the signal ratio, with a control signal flat, not every such curve was filed as active; inconclusive = small, poorly fitted or top-dose-only effect, or effect the other way, or a change in a side signal; the % refers to the signal ratio
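S3 HeLa stable clones carrying a lamin A-EGFP splicing minigene plus DsRed2 were seeded at 600 cells/well in Opti-MEM with 2% FBS, pin-dosed and incubated 48 h at 37°C. Acumen cytometry (488 nm) gave the GFP/RFP total-intensity ratio.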
HTT ATP protect = cytoprotection in Huntington HTT-Q103 PC12 cell model | PC12 HTT-Q103 induced, cytoprotection, ATP luminescence, 40 h | Potency, µM (series often up to 56.4 µM), usual class: activators | 0.14% of 230,000 active; also: nearly all actives have a fitted effect of over 45% in size
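Quantitative HTS on tebufenozide-induced (100 nM) PC12 cells expressing HTTQ103 exon 1–GFP; compounds tested as a concentration series; survival measured via cellular ATP.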
Of the large screens only hits and unclear results are named; the others gave an inactive call. Unless noted, calls follow the shape of the dose curve; as a rule, active = well fitted curve in the direction sought with a large enough effect; inconclusive = small, poorly fitted or top-dose-only effect, or another doubt; inactive = no such curve, though single readings can be large; an effect the other way counts as inactive or inconclusive.

Cc1nn(CC(=O)NC(C)c2ccccc2)c(=O)c2cc3occc3n12 (configuration not stated)	none (no result: NPSR antag, HttQ103 aggreg, Lamin A splicing, HTT ATP protect)
Oc1ccc(/C=N/N2CCN(C3c4ccccc4-c4ccccc43)CC2)cc1O	NPSR antag 10µM (no result: Lamin A splicing)
Cc1ccc(NC(=S)N(C)Cc2cn(C)c3ccccc23)cc1	HttQ103 aggreg 35µM, Lamin A splicing inconclusive
Cc1cc(C)cc(-n2ccnc2SCC(=O)Nc2ccc(C)cc2C)c1	none (no result: NPSR antag, HttQ103 aggreg, HTT ATP protect)
CCCCCc1ccc(OCCCC[n+]2ccccc2)c(CCCCC)c1	HttQ103 aggreg 11µM (no result: Lamin A splicing)
Cc1sccc1/C=N/NC(=O)c1cccc2ccccc12	none (no result: HTT ATP protect)
CCOc1ccccc1C1CC(=O)NC2=C1C(=O)CC(C)(C)C2 (configuration not stated)	HttQ103 aggreg 35µM
O=C(N/N=C/c1sc2ccccc2c1O)c1ccccc1	HttQ103 aggreg 3.2µM, Lamin A splicing inconclusive
COc1cccc(C2C(C(=O)c3cc4cccc(OC)c4o3)=C(O)C(=O)N2c2cc(C)on2)c1OC (configuration not stated)	NPSR antag 6.3µM
O=C(c1csnn1)N1CCC[C@@]2(CCN(c3ncccn3)C2)C1	none (no result: Epigenetic reg, NPSR antag, HttQ103 aggreg, Lamin A splicing)
COc1cccc2[nH]c3c(N4CCc5ccccc5C4)ncnc3c12	none (no result: Lamin A splicing)
COc1cccc(C2C(C(=O)c3cc4ccccc4o3)=C(O)C(=O)N2c2cc(C)on2)c1OC (configuration not stated)	NPSR antag 3.2µM
FC(F)(F)c1cnc(NNC(=S)Nc2ccc(Cl)cc2)c(Cl)c1	HttQ103 aggreg 11µM, Lamin A splicing inconclusive
O=C(O)c1ccc(CS(=O)c2cccc(C(F)(F)F)c2)o1 (configuration not stated)	HttQ103 aggreg 12.6µM, Lamin A splicing inconclusive
COc1ccc2cc(C(=O)N/N=C/c3sc4ccccc4c3O)ccc2c1	HttQ103 aggreg inconclusive, Lamin A splicing inconclusive
COc1cccc2cc(C(=O)C3=C(O)C(=O)N(Cc4ccco4)C3c3cccnc3)oc12 (configuration not stated)	NPSR antag 7.9µM
CCCC(=O)NC(c1ccccc1OC)c1ccc2cccnc2c1O (configuration not stated)	Epigenetic reg 7.1µM, HttQ103 aggreg inconclusive, Lamin A splicing inconclusive
Cc1ccc2c(C(=O)N3CCN(c4ccccc4)CC3)cc(-c3cccnc3)nc2c1C	HttQ103 aggreg 10µM (no result: Lamin A splicing)
Cc1ccc(N=Cc2sc(O)c3ccccc23)cc1	Epigenetic reg 16µM, NPSR antag inconclusive
CCn1c(Oc2ccc(F)cc2)nc2c1c(=O)n(C)c(=O)n2C	HttQ103 aggreg 11.2µM
CCc1cccc(C)c1NC(=O)CN(C)S(=O)(=O)c1cccc2nsnc12	none (no result: NPSR antag, HttQ103 aggreg, Lamin A splicing, HTT ATP protect)
S=C(NC1CC1)N1CCc2ccccc2C1	none
O=C(COC(=O)c1ccccc1C(=O)c1ccc(Cl)c([N+](=O)[O-])c1)NC1CCCCCC1	NPSR antag 10µM, HttQ103 aggreg inconclusive, Lamin A splicing inconclusive
CCC1CCCCN1C(=O)CSc1nc2ccsc2c(=O)n1Cc1ccccc1 (configuration not stated)	NPSR antag inconclusive, HttQ103 aggreg 16µM
O=C(C[n+]1ccc2ccccc2c1)c1ccc2ccc3ccccc3c2c1	none (no result: Epigenetic reg, NPSR antag, HttQ103 aggreg, Lamin A splicing)
CCN(c1ccccc1)S(=O)(=O)c1nnc(NC(=O)COc2ccccc2F)s1	none (no result: NPSR antag, HttQ103 aggreg, HTT ATP protect)
CCCCNC(=S)Nc1ccc([N+](=O)[O-])cc1	HttQ103 aggreg inconclusive, Lamin A splicing inconclusive
Cc1nc2ccc([N+](=O)[O-])cc2nc1C	none
CCC(=O)NC(c1cccs1)c1ccc2cccnc2c1O (configuration not stated)	Epigenetic reg 4µM, NPSR antag inconclusive (no result: Lamin A splicing)
O=C1CCc2ccccc2N1	none (no result: Lamin A splicing)
COc1ccc(Nc2ncc(C(=O)Nc3cccc(OC)c3)c3ccccc23)cc1	none (no result: NPSR antag, HttQ103 aggreg, Lamin A splicing, HTT ATP protect)
Cc1ccc(-n2c(C)cc(C(=O)CSc3nncs3)c2C)cc1	HttQ103 aggreg 10µM, Lamin A splicing inconclusive
FC(F)(F)c1nc2cc3nc4ccccc4[nH]c3cc2n1	NPSR antag 12.6µM (no result: Lamin A splicing)
Cc1cccc(NC(=S)N(CCCN2CCOCC2)Cc2cn(C)c3ccccc23)c1	HttQ103 aggreg 8.9µM, Lamin A splicing inconclusive
COc1cc2ncnc(NCc3ccc(C)cc3)c2cc1OC	HttQ103 aggreg 35µM
O=C(Oc1c(Cl)cc(Cl)c2cccnc12)c1cccs1	Epigenetic reg inconclusive, HttQ103 aggreg 10µM, Lamin A splicing inconclusive
O=C(Oc1c(CN2CCOCC2)cc(Cl)c2cccnc12)c1cccs1	Epigenetic reg inconclusive, NPSR antag inconclusive, HttQ103 aggreg 1.3µM, Lamin A splicing inconclusive
O=c1c(-c2cccs2)nc2cnc(N3CCNCC3)nc2n1C1CC1	Lamin A splicing inconclusive (no result: Epigenetic reg, NPSR antag, HttQ103 aggreg)
CCCN(Cc1cccs1)C(=O)Nc1ccc(Br)c(C)c1	none (no result: NPSR antag, HttQ103 aggreg, Lamin A splicing, HTT ATP protect)
CCCCOC(=O)CNc1n[nH]c(=S)[nH]c1=O	NPSR antag 10µM
Cc1cccc(-n2c3c(cc(-c4nc(-c5ccc(Cl)cc5)cs4)c2=O)C(=O)CC(C)(C)C3)c1	none (no result: NPSR antag, HttQ103 aggreg, Lamin A splicing, HTT ATP protect)
O=C(Nc1nnc(C2CC2)o1)c1ccc(S(=O)(=O)N2CCCc3ccccc32)cc1	HttQ103 aggreg 11µM, Lamin A splicing inconclusive
Cc1ncc(N=Nc2ccc(F)cc2)c(-c2ccc(Cl)cc2)n1	none
O=C(c1ccc(CS(=O)c2ccccc2Cl)o1)N1CCN(c2cccc(C(F)(F)F)c2)CC1 (configuration not stated)	none (no result: NPSR antag, HttQ103 aggreg, Lamin A splicing, HTT ATP protect)
O=C(/C(=C/c1ccc(Cl)cc1)c1nc2ccccc2[nH]1)c1ccccc1	NPSR antag inconclusive, HttQ103 aggreg 5µM, Lamin A splicing inconclusive
Cc1ccc(NC(=O)[C@H](CSCc2ccccc2)N2Cc3ccccc3C2=O)cc1	none (no result: NPSR antag, HttQ103 aggreg, Lamin A splicing, HTT ATP protect)
O=C(Oc1c(Cl)cc(Cl)c2cccnc12)c1ccco1	Epigenetic reg inconclusive, NPSR antag inconclusive, HttQ103 aggreg inconclusive, Lamin A splicing inconclusive
COc1ccc(C(=O)N/N=C/c2sc3ccccc3c2O)cc1	HttQ103 aggreg 11µM, Lamin A splicing inconclusive
S=C1Cc2ccccc2N1	HTT ATP protect 1.3µM (no result: Lamin A splicing)
CC(=O)c1ccc(N2CCN(C(=S)Nc3ccc(Oc4ccccc4)cc3)CC2)cc1	HttQ103 aggreg 13µM, Lamin A splicing inconclusive
CC(C)N(C(=O)COC(=O)c1ccccc1C(=O)c1ccc(Cl)c([N+](=O)[O-])c1)C(C)C	NPSR antag inconclusive, HttQ103 aggreg inconclusive (no result: Lamin A splicing)

Compound activity as filed in PubChem BioAssay.
